From PubChem BioAssay AID588814 (The Scripps Research Institute Molecular Screening Center, 2011)
Values joined by “and” are separate entries in the source; they are usually repeats but may differ in a detail not shown here. Equal entries are not always repeated. Hit rate of the full screen: of about 360,000 compounds, about 1,200 (0.33%) were called active. Many of the other results were omitted from the sample, so actives are more common in it than they were. Unmarked numbers belong to inactive results.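 How the source made its calls: active means activation above the run's mean compound activation plus 3 SD (cut at about 16% in these data); inactive means the rest.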

biological target: Muscarinic acetylcholine receptor M1 (Homo sapiens) (UniProt P11229); assay: CHRM1 activation via calcium signal – Fluo-8 calcium fluorescence, CHO-K1 cells, HTS, primary screen (AID 588814); conditions: CHO-K1 hM1, Fluo-8 calcium fluorescence, agonist mode; at 3 µM; stronger effect = higher value; 0% DMSO, 100% acetylcholine EC100;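 further: peak over basal fluorescence ratio within a 140 s kinetic read after compound addition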
Sequence (P11229 whole entry, looked up): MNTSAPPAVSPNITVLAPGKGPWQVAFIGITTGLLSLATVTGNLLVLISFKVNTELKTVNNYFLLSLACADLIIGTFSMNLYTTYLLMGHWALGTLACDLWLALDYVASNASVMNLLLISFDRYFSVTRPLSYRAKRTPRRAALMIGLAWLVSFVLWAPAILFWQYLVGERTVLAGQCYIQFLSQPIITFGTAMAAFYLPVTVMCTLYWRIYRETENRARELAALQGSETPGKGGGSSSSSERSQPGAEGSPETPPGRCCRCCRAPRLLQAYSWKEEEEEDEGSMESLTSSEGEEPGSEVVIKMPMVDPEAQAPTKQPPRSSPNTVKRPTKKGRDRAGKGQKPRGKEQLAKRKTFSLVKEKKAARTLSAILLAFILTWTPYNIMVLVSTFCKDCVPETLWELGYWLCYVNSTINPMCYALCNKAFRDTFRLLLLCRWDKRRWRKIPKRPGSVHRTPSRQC

SMILES | activation
CC(C)(C)NS(=O)(=O)NC(=O)C1=C(N2CCCC2)COC1=O | -5.28%
COc1ccccc1S(=O)(=O)c1c(C)cc(C)[nH]c1=O | -1.5%
Cc1cc(=O)oc2c3c(cc(OCC(=O)NCC(O)c4ccccc4)c12)OC(C)(C)CC3 (stereo unspecified) | 0.12%
O=C(COC(=O)/C=C/c1cn(-c2ccccc2)nc1-c1cccnc1)Nc1ccc(Cl)cc1Cl | -5.6%
OC(c1ccc(F)cc1)c1ncc(-c2cccc(C(F)(F)F)c2)[nH]1 (stereo unspecified) | 6.15%
COc1ccc(N/N=C2/CCCCC2=O)cc1 | -3.78%
O=C(Nc1cccc2c1CCCC2)C1CCN(C(=O)NC2CCCCC2)CC1 | -2.08%
CC(=O)NC(CC(=O)Nc1nc(-c2ccccc2)c(C(C)=O)s1)c1ccccc1 (stereo unspecified) | -2.65%
CC1CCC2(CC1)NC(=O)N(CC(=O)c1ccc3c(c1)OCO3)C2=O (stereo unspecified) | -2.81%
Cc1c2cnn(CC(=O)NCc3ccccn3)c(=O)c2c(C)n1Cc1ccc(Cl)cc1 | 26% (active)
c1ccc(CCC2=NCCn3cccc32)cc1 | -1.99% and -6.48%
CN(C)c1ccc(/C=C2\NC(=S)N(Cc3ccccc3)C2=O)cc1 | 47.3% (active)
O=c1c2ccccc2c(-c2ccccc2)nn1-c1ccccn1 | -1.79%
Nc1cc(=O)n(Cc2ccccc2)c(=O)n1Cc1ccccc1 | -2.41%
CN1C(=O)c2cccc3c(N)ccc(c23)C1=O | 118% (active)
COc1ccc(CNC(=O)c2nnn(CC(=O)Nc3cc(C)cc(C)c3)c2N)cc1 | -1.24%
O=C1Nc2ccc([N+](=O)[O-])cc2C1=Nc1cccc(CO)c1 | 0.24%
COc1cc(/C=C2/SC(=S)N(Cc3ccccc3)C2=O)cc(OC)c1O | 24.3% (active)
Cc1ccc(C2(C)NC(=O)N(CC(=O)Nc3ccccc3C(=O)N3CCCCC3)C2=O)cc1 (stereo unspecified) | 0.58%
Cc1ccccc1NC(=O)c1cc(S(=O)(=O)N2CCOCC2)cs1 | -2.94%
Fc1ccccc1COc1ccccc1CNCc1ccncc1 | -7.35%
Cc1noc(C)c1C(=O)NCC1COc2ccccc2O1 (stereo unspecified) | -2.12%
CCOCCCN1C(=O)C2C(C(=O)Nc3ccc(OCC)cc3)C3C=CC2(O3)C1C(=O)NC1CCCCC1 (stereo unspecified) | -6.34%
CC1CC(C)(C)CC2(C1)NC(=O)N(CC(=O)Nc1nccs1)C2=O (stereo unspecified) | -1.16%
CCOc1ccc(S(=O)(=O)Nc2ccc(C(=O)NCCCN3CCCC3=O)cc2)cc1 | -1.87%
O=C(CCc1ccccc1)NNC(=O)COc1ccc(Cl)cc1 | 1.21%
